Compounds with a hit are over-represented: about 12% of the library has one in this group of screens.
G9a inh = qHTS Assay for Inhibitors of Histone Lysine Methyltransferase G9a; 8.8% of 350,000 active; Histone-lysine N-methyltransferase EHMT2 (Homo sapiens), Q96KQ7; Potency, µM (top dose mostly 102 µM), without a hit: top-dose activity, negative = inhibition, usual class: inhibitors; G9a H3K9 monomethylation, AlphaScreen, 2 h; AID 504332, 2011; note: % is set by controls: 0 for no effect and ±100 for the full control effect; nearly all actives have a fitted effect of over 75% in size
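Chemiluminescent proximity detection of H3K9 monomethylation, read after 10 min bead incubation in the dark. Reaction: 20 nM G9a, 500 nM biotin-H3K9 peptide, 20 uM SAM cofactor, 2 h, room temperature, following 15 min enzyme-compound preincubation.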
HP1b chromo inh = HTS for Inhibitors of HP1-beta Chromodomain Interactions with Methylated Histone Tails; Chromobox protein homolog 1 (Homo sapiens), P83916; AlphaScreen HP1-beta / biotin-H3K9me3 peptide binding; Potency, µM (highest dose often 114 µM), inactives show top-dose activity change, negative = inhibition, actives largely listed as inhibitors; 0.56% of 390,000 active; AID 540317, 2011; note: nearly all actives have a fitted effect of over 70% in size
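AlphaScreen: HP1-beta (50 nM) preformed 30 min with biotin-H3(1-18)K9me3 peptide (50 nM) in PBS pH 7.4, 0.01% Tween-20. Compound added for 30 min at RT, then streptavidin donor/nickel chelate acceptor beads (10 ug/mL) for 30 min.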
PLK1 PBD block = qHTS for Inhibitors of PLK1-PDB (polo-like kinase 1 - polo-box domain): Primary Screen. 2.8% of 360,000 active. Plk1 PBD binding of FITC phosphopeptide, fluorescence polarization. Serine/threonine-protein kinase PLK1 (Homo sapiens), P53350. Potency, µM, for the others: max response, negative = inhibition, usual class: inhibitors; note: series mostly up to about 57 µM; % is set by controls: 0 for no effect and ±100 for the full control effect; nearly all actives have a fitted effect of over 65% in size
JMJD2A Tudor inh = qHTS Assay for Inhibitors of JMJD2A-Tudor Domain; AlphaScreen JMJD2A-Tudor / H3K4me3 peptide binding; Potency, µM (highest dose often 114 µM), for inactives: top-dose activity change, negative = inhibition, most hits filed as inhibitors; 4.4% of 390,000 active; note: % is set by controls: 0 for no effect and ±100 for the full control effect; nearly all actives have a fitted effect of over 50% in size
Sfp inh = qHTS Assay for Inhibitors of Bacillus subtilis Sfp phosphopantetheinyl transferase (PPTase) | Biochemical Sfp PPTase activity, qHTS | 3.5% of 310,000 active | Potency, µM, for the others: largest response in the series, negative = inhibition, most hits filed as inhibitors;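 note: the enzyme is Sfp with the accession as filed and its product quenches rhodamine fluorescence; 0% = enzyme reaction without inhibitor and -100% = no enzyme wells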
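Step 1, compound plus 15 nM Sfp-PPTase, 15 min, room temperature. Step 2, add rhodamine-CoA (5 uM) and BHQ-2-YbbR (12.5 uM). Step 3, read 525/598 nm fluorescence at 0 and 30 min.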
BAZ2B inh = qHTS Assay for Inhibitors of BAZ2B | Bromodomain adjacent to zinc finger domain protein 2B (Homo sapiens), Q9UIF8 | AlphaScreen BAZ2B-H3K14Ac peptide displacement | Potency, µM (doses to about 114 µM), without a hit: at the top dose activity change, negative = inhibition, actives largely listed as inhibitors | 4.4% of 360,000 active | AID 504333, 2011; note: % is set by controls: 0 for no effect and ±100 for the full control effect; nearly all actives have a fitted effect of over 60% in size
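BAZ2B (50 nM) with biotin-H3(5-23)K14Ac peptide (50 nM) in PBS pH 7.4, 0.01% Tween-20, preformed 30 min, then compound 30 min at room temperature; top concentration 110uM. AlphaScreen streptavidin donor/nickel chelate acceptor beads (10 ug/mL final), 20 min dark, signal read.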
* = called active by the depositor; ? = inconclusive; nt = no result given; [ ] = remark or other dose. Calls come from the whole dose curve; as a rule, active = well fitted curve in the direction sought with a large enough effect; inconclusive = small, poorly fitted or top-dose-only effect, or another doubt; inactive = no such curve, though single readings can be large; an effect the other way counts as inactive or inconclusive. Potency is the fitted concentration of half-maximal effect.

SMILES | G9a inh | HP1b chromo inh | PLK1 PBD block | JMJD2A Tudor inh | Sfp inh | BAZ2B inh
Cc1cccc(CNC(=O)c2ccc(Cn3c(SCc4cccc(F)c4)nc4cccnc43)cc2)c1 | 3.16µM* | ? | nt | 4.47µM* | nt | 11.2µM*
COc1ccc(C2C(C(=O)OCC3CCCO3)=C(C)NC3=C2C(=O)CC(c2ccco2)C3)cc1O (stereo unspecified) | -16.6% | -15.8% | -11.5% | -19.6%[57.1 µM] | 56.2µM* | -10.7%[57.1 µM]
CC1CN(C(=O)COC(=O)c2ccc(N)c([N+](=O)[O-])c2)CC(C)O1 (stereo unspecified) | 15.6% | 9.8% | -8.6% | -3.1% | -2.4% | 4.3%
COC(=O)c1ccc(C(=S)N2CCOCC2)cc1 | ? | ? | 11.9µM* | -14.3% | 22.4µM* | 0.0%
CCc1ccccc1N(CC(=O)N1CCCC1)S(C)(=O)=O | 6.2% | 38.7% | -2.1% | 8.5% | 12.2% | 4.5%
O=C1CC(C(=O)Nc2ccccc2)S/C(=N\NC(=O)c2ccccc2Cl)N1 (stereo unspecified) | 103.4%[59 µM] | 36.1% | -1.0% | -13.8% | 21.7% | -17.6%
CC(=O)NC(CC(=O)Nc1cccc(S(=O)(=O)N2CCCCC2)c1)c1ccccc1 (stereo unspecified) | 50.1µM* | 4.3% | -3.5% | -18.8% | 5.8% | -24.3%
O=C(C[C@H]1C/C=C\CC[C@H](Cc2ccc(F)cc2)C(=O)O[C@H](c2ccccc2)CNC1=O)N[C@H](CO)Cc1ccccc1 | nt | 10.9% | -4.7% | -26.0% | nt | nt
O=C(NCc1ccc(Cl)cc1)N1CCN(S(=O)(=O)c2ccccc2)CC1 | 50.1µM* | -14.0% | -13.1% | -12.2% | 8.0% | -2.7%
C[C@@]12CC[C@@H]3c4ccc(O)cc4C[C@H](CCCCCCCCCS(=O)CCCC(F)(F)C(F)(F)F)[C@H]3[C@@H]1CC[C@@H]2O (stereo partly specified) | nt | nt | nt | nt | -3.9% | nt
Oc1[nH]c2ccccc2c1N=Nc1ccccn1 | nt | 28.6% | 0.8% | -25.7% | nt | nt
[O-]C1=N/[N+](=C/c2ccc(Cl)c(Cl)c2)CC1 | ? | 17.2% | -8.5% | -19.7% | -16.1% | 1.1%
CC1CN(C(=S)c2cccc([N+](=O)[O-])c2)CC(C)O1 (stereo unspecified) | 6.31µM* | ? | ? | ? | 50.1µM* | -19.3%
CCc1ccc2[nH]c(C(=O)Nc3ccc(Br)c(C)n3)cc2c1 | 44.7µM* | 35.9% | -0.8% | -25.3% | 2.3% | -20.4%
Cc1cc(N2CCC(C)CC2)nc2ccc(NC(=O)/C=C/c3cccc(Cl)c3)cc12 | -32.1%[59 µM] | 11.3% | nt | -28.7% | nt | -17.0%
CCOC(=O)N1CCN(C(=O)c2ccc3c(c2)N(Cc2ccccc2)CCS3)CC1 | ? | 20.7% | 0.9% | -32.0% | 1.5% | ?
N#C/C(=C/c1ccc(C(=O)O)cc1)C(=O)NCc1ccccc1 | ? | 17.1% | -1.2% | -11.5% | 17.8µM* | -4.1%
CCOC(=O)c1sc2nccc(N(C)C)c2c1N=CNOC | 3.7% | 37.1% | 15µM* | 25.1µM* | 2.5% | 22.4%
Nc1nnc(COc2cccc(C(F)(F)F)c2)s1 | 2.8% | 8.2% | -25.6% | -4.5% | 1.2% | 2.9%
COc1ccccc1NC(=O)CCCCCN1C(=O)c2cccc([N+](=O)[O-])c2C1=O | nt | 36.2% | -15.4% | -30.6% | -4.8% | -3.5%
COc1cc([N+](=O)[O-])ccc1N=Nc1c(N)[nH]n(-c2ccccc2)c1=O | 50.1µM* | -26.2% | 29.9µM* | -22.6%[11.4 µM] | 11.6% | ?
COC(=O)c1ccccc1NC(=O)COC(=O)/C=C/c1ccco1 | 50.1µM* | 11.5% | -3.3% | -12.8% | 3.4% | ?
